Source: PubChem
This is a sample that favours compounds with a hit; in the whole collection about 2.3% have one here.
bovine MsrA act – activates bovine MsrA enzyme; purified bovine MsrA, absorbance read-out; activation, % at 10.6 µM; 0.3% of 360,000 active; AID 602163; in the data active = activation above about 7.5%;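 note: 0% = vehicle and 100% = reference activator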
PP1 inh – blocks human PP1-alpha phosphatase, a PP5 counter-screen; purified PP1alpha, OMFP fluorescence; inhibition, % at 6.7 µM; 0.9% of 320,000 active;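 active = inhibition above the mean inhibition of all tested compounds plus 3 SD, computed separately for each screening campaign, cut at about 15% in these data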
ZTA DNA inh – ZTA (EBV) inhibition in EBNA-1 counter-screen | P03206 | ZTA-DNA binding, fluorescence polarization | inhibition, % at 11 µM | 0.15% of 320,000 active; in the data active = inhibition above about 33%
Target sequence (P03206 whole entry, looked up): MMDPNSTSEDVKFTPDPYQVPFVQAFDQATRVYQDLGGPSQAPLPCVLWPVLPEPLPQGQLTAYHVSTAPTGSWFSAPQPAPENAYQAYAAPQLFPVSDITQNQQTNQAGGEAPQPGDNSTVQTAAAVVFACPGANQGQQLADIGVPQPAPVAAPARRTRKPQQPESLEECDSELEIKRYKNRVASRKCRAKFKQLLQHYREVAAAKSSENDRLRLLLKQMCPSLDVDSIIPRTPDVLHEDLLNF
MsrA inh – bovine MsrA inhibition. purified bovine MsrA, absorbance read-out. inhibition, % at 15.5 µM. 0.75% of 360,000 active. AID 651718; in the data active = inhibition above about 4.5%;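 note: 0% = vehicle wells with enzyme and 100% = reference inhibitor wells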
EBNA-1 inh – blocks EBNA-1 binding to DNA; EBNA-1 DNA binding, fluorescence polarization; inhibition, % at 14.8 µM; 0.34% of 300,000 active; AID 1950; in the data active = inhibition above about 28%
PP5 primary – blocks human protein phosphatase 5 activity; purified PP5c, OMFP substrate fluorescence; inhibition, % at 6.7 µM; 0.18% of 320,000 active; AID 1987;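 active = inhibition above the campaign's mean inhibition across all tested compounds plus 3 SD, cut at about 9.5% in these data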;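 note: 0% = DMSO only and 100% = 100 µM cantharidin control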
PP1 confirm – human PP1 phosphatase inhibition, confirmation | shares compounds with PP1 inh | purified PP1alpha, OMFP substrate fluorescence | inhibition, % at 6.7 µM | 52% of 1,900 active;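 active = mean PP1 inhibition above a set limit taken from the earlier primary screen, cut at about 15% in these data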
PP5 counter – counter-screen for PP1 inhibitors: human PP5 phosphatase inhibition; shares compounds with PP1 inh; purified PP5c, OMFP fluorescence; inhibition, % at 6.7 µM; 4% of 1,900 active;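 active = mean PP5 inhibition over triplicate wells above about 9.5% taken from the earlier PP1 screen, limit read from the data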
Active calls of the source: *; / = no result given.

SMILES	bovine MsrA act	PP1 inh	ZTA DNA inh	MsrA inh	EBNA-1 inh	PP5 primary	PP1 confirm	PP5 counter
CCN(CC)CCOC(=O)c1ccc(N/C=C(/C#N)c2nc(-c3ccc4c(c3)OCO4)cs2)cc1	0	65*	16	0	-15	0	39*	0
COc1ccccc1/C=N/Nc1cc(C)nc(N2CCOCC2)n1	-3	-5	12	1	10	0	/	/
C[C@@H]1CN(C(=O)OC(C)(C)C)CCN1c1ccc(N2CCN(Cc3ccccc3)[C@@H](C)C2)c(C#N)c1	/	/	/	0	/	/	/	/
CCN=C1NC(c2ccc(C(F)(F)F)cc2)C(C(=O)OC)=C(C)N1Cc1ccccc1C(F)(F)F (stereo unspecified)	/	/	/	0	/	/	/	/
O=C(O)c1cc(-c2cccs2)nn1-c1cccc(Cl)c1	-4	29*	4	0	0	-1	27*	-6
COc1ccc(/C=N/Nc2cc(C)nc(-n3nc(C)cc3C)n2)c(OC)c1	-6	37*	-1	2	6	2	48*	1
Cc1nc(-c2ccccn2)nc(SCC(=O)c2ccc(F)cc2)c1Cl	-6	27*	10	1	-7	3	41*	-3
O=C(Nc1ccccc1C(F)(F)F)c1cc(-c2ccco2)on1	-5	-1	16	-2	1	3	/	/
Cc1ccccc1NC(=S)NCC1CCN(C(C)c2ccccc2)C1 (stereo unspecified)	-4	25*	9	-1	8	-1	-17	-5
NS(=O)(=O)c1cccc(NC(=O)CSc2nc3nc(-c4cccs4)cc(C(F)(F)F)c3c(=O)[nH]2)c1	-2	27*	-12	2	1	4	21*	2
N#C/C(=C\C=C\c1ccccc1)c1nc(-c2ccc3c(c2)OCO3)cs1	-2	-2	8	0	-2	-1	/	/
N#Cc1nc(-c2ccc(OCc3ccccc3)cc2)oc1NCCCn1ccnc1	0	21*	3	0	7	5	9	1
O=C(Nc1nc(-c2ccc([N+](=O)[O-])cc2)cs1)C1=COCCO1	-3	/	/	1	/	/	/	/
CC(C)CC(=O)Nc1ccc(C(=O)Cn2nc(C(=O)O)c3ccccc3c2=O)cc1	-5	20*	-1	1	-3	2	23*	0
COc1cccc(CN2CCN(Cc3nc(C(C)C)cs3)CC2CCO)c1 (stereo unspecified)	-8	2	12	1	5	-1	/	/
CN(C)c1ccc2c(c1)Sc1cc(N(C)C)ccc1N2C(=O)c1ccccc1	1	2	-4	0	2	2	/	/
NC(=O)/C(=N\OC(=O)c1ccco1)c1nc(-c2ccc(Br)cc2)cs1	-6	27*	0	1	2	5	6	-2
COc1cccc(-c2nnc3sc(-c4ccccn4)nn23)c1	-10	-1	5	-1	-4	1	/	/
Cc1ccccc1-n1c(C)nc2ccccc21	-2	1	-2	1	2	0	/	/
CC(C)(C)c1ccc(C(=O)Nc2ncn[nH]2)cc1	0	26*	5	-1	11	0	6	-6
N#C/C(=C(/O)c1ccc([N+](=O)[O-])cc1)c1nc2ccccc2[nH]1	1	-3	-10	0	-5	1	/	/
O=C(CCCN1C(=O)S/C(=C/C=C/c2ccccc2)C1=O)Nc1ccc(C(=O)O)cc1	-4	3	0	1	9	3	/	/
CCN(CC(=O)NC(C)(C)C)C(=O)c1ccccc1SCC(=O)NC1CCCCCCC1	-6	-9	-15	0	-18	2	/	/
N#Cc1c(NC(=O)COC(=O)C2CC3C=CC2C3)oc(-c2ccccc2)c1-c1ccccc1 (stereo unspecified)	-2	19*	15	1	-8	-2	10	-3
CCCCCOc1ccc(C2C(C(=O)c3ccc(C)o3)=C(O)C(=O)N2c2cc(C)on2)cc1 (stereo unspecified)	-1	24*	23	1	12	1	32*	0
COc1ccc(C(=O)CSc2nc(-c3ccccn3)nc(C)c2Cl)cc1	-6	15	2	0	-15	-1	/	/
COc1cc(/C=C2\SC(=O)N(CC(=O)Nc3ccc(C)cc3)C2=O)cc(Cl)c1OCC(=O)O	-3	43*	-5	0	5	0	46*	-5
COc1cnc(-c2ccccn2)nc1Sc1c(Cl)cccc1Cl	-9	50*	0	0	3	5	41*	1
